Data taken from ChEMBL document CHEMBL1961873, “Compounds: GSK PKIS; Assays: Nanosyn kinase panel” (2012).

How the values were obtained:
[1] = biological target: T1, Mitogen-activated protein kinase 12 (Homo sapiens) (UniProt P53778); settings: at 1 µM;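 also: values are averaged p38gamma kinase inhibition readings, compounds tested at 1 µM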
T1 sequence (whole entry): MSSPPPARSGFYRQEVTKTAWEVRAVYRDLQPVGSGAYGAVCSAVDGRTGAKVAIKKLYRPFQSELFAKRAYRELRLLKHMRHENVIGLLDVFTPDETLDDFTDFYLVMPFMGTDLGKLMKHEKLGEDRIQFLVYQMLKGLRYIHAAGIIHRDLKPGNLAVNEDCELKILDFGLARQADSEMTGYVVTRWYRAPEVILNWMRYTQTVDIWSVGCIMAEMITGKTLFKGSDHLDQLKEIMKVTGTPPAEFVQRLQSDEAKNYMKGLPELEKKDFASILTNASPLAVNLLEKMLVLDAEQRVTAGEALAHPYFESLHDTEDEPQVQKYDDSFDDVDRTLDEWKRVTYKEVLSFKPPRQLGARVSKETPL

[2] = biological target: SRSF protein kinase 1 (Homo sapiens) (UniProt Q96SB4); settings: at 0.1 µM
[3] = biological target: SRSF protein kinase 1 (Homo sapiens) (UniProt Q96SB4); settings: at 1 µM
[4] = biological target: Phosphatidylinositol 4,5-bisphosphate 3-kinase catalytic subunit alpha isoform (Homo sapiens) (UniProt P42336); settings: at 0.1 µM
[5] = biological target: Phosphatidylinositol 4,5-bisphosphate 3-kinase catalytic subunit alpha isoform (Homo sapiens) (UniProt P42336); settings: at 1 µM
[6] = biological target: T2, Phosphatidylinositol 4,5-bisphosphate 3-kinase catalytic subunit delta isoform (Homo sapiens) (UniProt O00329); settings: at 0.1 µM
T2 sequence (whole entry): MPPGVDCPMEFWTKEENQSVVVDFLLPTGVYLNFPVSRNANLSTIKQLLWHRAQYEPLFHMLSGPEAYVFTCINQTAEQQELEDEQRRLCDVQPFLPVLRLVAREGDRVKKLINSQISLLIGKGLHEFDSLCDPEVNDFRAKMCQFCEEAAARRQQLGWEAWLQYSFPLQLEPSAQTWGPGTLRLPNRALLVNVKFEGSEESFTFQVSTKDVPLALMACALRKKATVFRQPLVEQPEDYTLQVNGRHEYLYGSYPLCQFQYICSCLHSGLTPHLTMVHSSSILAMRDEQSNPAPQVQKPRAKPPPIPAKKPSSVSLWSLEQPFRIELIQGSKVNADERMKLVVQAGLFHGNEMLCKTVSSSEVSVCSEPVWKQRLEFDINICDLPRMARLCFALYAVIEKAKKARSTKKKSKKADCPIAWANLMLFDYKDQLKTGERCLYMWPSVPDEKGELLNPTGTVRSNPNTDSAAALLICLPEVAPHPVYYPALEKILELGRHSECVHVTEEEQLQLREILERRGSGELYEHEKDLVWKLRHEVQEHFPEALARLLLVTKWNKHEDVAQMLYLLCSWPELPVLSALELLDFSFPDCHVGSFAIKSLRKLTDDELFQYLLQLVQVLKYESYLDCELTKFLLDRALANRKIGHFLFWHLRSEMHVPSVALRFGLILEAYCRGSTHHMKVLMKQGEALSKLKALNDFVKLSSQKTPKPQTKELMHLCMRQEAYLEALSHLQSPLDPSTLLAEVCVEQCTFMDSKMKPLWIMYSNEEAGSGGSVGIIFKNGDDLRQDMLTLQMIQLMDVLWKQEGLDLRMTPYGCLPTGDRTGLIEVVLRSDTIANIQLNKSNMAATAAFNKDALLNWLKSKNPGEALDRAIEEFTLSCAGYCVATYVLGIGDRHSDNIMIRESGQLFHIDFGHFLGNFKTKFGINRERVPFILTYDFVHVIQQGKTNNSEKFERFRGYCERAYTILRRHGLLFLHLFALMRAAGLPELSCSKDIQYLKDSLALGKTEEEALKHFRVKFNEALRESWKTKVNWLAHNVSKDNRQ

[7] = biological target: T2, Phosphatidylinositol 4,5-bisphosphate 3-kinase catalytic subunit delta isoform (Homo sapiens); settings: at 1 µM
[8] = biological target: Phosphatidylinositol 4-kinase beta (Homo sapiens) (UniProt Q9UBF8); settings: at 0.1 µM
[9] = biological target: Phosphatidylinositol 4-kinase beta (Homo sapiens) (UniProt Q9UBF8); settings: at 1 µM
[10] = biological target: Sphingosine kinase 1 (Homo sapiens) (UniProt Q9NYA1); settings: at 0.1 µM
[11] = biological target: Sphingosine kinase 1 (Homo sapiens) (UniProt Q9NYA1); settings: at 1 µM
[12] = biological target: T3, Sphingosine kinase 2 (Homo sapiens) (UniProt Q9NRA0); settings: at 0.1 µM
T3 sequence (whole entry): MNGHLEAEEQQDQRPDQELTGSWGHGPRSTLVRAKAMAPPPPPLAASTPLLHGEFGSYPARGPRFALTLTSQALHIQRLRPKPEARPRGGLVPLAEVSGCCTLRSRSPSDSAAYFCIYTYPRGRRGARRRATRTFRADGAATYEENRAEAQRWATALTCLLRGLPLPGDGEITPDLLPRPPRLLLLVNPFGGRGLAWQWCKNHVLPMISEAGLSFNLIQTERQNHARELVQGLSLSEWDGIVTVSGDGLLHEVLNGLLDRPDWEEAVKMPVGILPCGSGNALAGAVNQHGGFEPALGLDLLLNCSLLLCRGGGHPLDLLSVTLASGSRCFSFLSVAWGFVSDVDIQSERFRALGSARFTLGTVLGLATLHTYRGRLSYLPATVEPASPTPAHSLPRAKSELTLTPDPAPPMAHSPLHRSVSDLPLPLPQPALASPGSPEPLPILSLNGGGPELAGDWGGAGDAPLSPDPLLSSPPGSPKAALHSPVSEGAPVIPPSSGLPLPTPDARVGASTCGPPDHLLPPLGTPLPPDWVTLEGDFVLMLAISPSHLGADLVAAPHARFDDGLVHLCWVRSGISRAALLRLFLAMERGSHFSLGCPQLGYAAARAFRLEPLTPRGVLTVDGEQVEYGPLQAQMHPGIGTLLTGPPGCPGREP

[13] = biological target: T3, Sphingosine kinase 2 (Homo sapiens); settings: at 1 µM
[14] = biological target: Casein kinase II subunit alpha (Homo sapiens) (UniProt P68400); settings: at 0.1 µM
[15] = biological target: Casein kinase II subunit alpha (Homo sapiens) (UniProt P68400); settings: at 1 µM
[16] = biological target: T4, Inhibitor of nuclear factor kappa-B kinase subunit alpha (Homo sapiens) (UniProt O15111); settings: at 0.1 µM
T4 sequence (whole entry): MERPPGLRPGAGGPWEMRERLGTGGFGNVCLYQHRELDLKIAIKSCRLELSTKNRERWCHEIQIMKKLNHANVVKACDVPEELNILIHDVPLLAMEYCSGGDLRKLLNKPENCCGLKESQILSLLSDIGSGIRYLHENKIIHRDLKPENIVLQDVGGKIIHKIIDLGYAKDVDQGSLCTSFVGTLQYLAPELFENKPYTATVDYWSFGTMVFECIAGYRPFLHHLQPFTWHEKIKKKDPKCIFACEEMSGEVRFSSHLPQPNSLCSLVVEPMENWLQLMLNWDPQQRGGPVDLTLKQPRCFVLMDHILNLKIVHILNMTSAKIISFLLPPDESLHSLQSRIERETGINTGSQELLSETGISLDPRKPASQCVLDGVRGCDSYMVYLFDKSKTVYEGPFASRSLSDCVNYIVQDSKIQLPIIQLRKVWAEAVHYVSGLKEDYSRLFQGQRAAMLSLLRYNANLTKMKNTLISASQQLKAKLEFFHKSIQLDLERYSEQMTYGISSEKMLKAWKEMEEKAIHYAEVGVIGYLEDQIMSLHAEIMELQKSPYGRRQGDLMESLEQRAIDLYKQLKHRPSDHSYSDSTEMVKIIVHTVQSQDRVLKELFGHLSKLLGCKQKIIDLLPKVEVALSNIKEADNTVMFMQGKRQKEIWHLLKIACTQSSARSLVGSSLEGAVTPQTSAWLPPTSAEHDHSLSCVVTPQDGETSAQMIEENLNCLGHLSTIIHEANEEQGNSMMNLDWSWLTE

[17] = biological target: T4, Inhibitor of nuclear factor kappa-B kinase subunit alpha (Homo sapiens); settings: at 1 µM
[18] = biological target: T5, Inhibitor of nuclear factor kappa-B kinase subunit beta (Homo sapiens) (UniProt O14920); settings: at 0.1 µM
T5 sequence (whole entry): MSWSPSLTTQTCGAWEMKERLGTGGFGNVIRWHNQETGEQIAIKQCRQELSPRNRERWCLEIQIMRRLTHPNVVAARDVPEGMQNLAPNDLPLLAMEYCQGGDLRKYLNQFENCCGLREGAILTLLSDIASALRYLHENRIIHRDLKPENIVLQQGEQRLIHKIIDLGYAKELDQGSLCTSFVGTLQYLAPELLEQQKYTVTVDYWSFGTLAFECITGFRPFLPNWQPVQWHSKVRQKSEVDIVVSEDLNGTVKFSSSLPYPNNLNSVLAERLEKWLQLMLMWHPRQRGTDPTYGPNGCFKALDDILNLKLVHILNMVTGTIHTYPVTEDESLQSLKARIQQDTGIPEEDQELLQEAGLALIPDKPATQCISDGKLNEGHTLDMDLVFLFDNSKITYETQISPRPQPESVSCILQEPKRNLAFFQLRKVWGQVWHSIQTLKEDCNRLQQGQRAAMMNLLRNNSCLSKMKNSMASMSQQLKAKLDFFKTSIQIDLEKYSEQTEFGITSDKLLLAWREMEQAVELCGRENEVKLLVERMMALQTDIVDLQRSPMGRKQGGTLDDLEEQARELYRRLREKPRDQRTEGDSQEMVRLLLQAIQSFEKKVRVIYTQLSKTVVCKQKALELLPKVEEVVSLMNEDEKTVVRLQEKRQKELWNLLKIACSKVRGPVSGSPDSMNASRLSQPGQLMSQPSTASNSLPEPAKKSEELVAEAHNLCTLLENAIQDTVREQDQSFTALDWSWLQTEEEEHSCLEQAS

[19] = biological target: T5, Inhibitor of nuclear factor kappa-B kinase subunit beta (Homo sapiens); settings: at 1 µM
[20] = biological target: T6, Inhibitor of nuclear factor kappa-B kinase subunit epsilon (Homo sapiens) (UniProt Q14164); settings: at 0.1 µM;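 also: mean inhibition of IKKε reported, from the GSK PKIS dataset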
T6 sequence (whole entry): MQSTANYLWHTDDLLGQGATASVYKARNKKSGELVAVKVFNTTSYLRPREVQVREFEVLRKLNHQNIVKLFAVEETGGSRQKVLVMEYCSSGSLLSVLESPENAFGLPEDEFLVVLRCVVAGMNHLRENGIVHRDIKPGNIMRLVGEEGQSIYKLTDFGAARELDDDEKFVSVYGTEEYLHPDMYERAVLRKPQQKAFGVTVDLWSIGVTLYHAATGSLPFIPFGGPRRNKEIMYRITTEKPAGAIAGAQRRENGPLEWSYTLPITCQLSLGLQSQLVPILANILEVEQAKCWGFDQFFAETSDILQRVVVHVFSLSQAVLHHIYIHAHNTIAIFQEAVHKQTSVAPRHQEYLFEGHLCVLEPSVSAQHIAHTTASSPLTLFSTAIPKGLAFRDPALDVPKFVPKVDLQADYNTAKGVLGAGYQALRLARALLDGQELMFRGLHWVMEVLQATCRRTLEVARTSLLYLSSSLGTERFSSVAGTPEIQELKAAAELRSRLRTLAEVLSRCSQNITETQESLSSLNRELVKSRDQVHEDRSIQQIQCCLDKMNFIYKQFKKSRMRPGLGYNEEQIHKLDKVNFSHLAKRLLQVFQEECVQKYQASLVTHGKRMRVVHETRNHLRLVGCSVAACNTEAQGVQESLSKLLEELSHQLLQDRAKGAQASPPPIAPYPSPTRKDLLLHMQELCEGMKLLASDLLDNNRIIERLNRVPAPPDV

Sphingosine kinase 1 (Homo sapiens), sequence (Q9NYA1 whole entry): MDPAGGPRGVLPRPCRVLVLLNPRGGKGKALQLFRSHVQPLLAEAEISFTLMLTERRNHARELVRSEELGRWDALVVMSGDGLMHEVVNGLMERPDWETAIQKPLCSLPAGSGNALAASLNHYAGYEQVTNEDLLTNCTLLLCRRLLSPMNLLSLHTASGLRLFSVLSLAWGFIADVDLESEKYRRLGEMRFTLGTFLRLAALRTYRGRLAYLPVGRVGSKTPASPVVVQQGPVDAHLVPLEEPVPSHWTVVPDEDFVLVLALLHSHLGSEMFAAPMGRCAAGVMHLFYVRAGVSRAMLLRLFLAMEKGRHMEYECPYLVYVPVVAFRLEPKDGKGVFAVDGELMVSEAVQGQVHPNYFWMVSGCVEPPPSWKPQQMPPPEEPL
Phosphatidylinositol 4,5-bisphosphate 3-kinase catalytic subunit alpha isoform (Homo sapiens), sequence (P42336 whole entry, canonical isoform): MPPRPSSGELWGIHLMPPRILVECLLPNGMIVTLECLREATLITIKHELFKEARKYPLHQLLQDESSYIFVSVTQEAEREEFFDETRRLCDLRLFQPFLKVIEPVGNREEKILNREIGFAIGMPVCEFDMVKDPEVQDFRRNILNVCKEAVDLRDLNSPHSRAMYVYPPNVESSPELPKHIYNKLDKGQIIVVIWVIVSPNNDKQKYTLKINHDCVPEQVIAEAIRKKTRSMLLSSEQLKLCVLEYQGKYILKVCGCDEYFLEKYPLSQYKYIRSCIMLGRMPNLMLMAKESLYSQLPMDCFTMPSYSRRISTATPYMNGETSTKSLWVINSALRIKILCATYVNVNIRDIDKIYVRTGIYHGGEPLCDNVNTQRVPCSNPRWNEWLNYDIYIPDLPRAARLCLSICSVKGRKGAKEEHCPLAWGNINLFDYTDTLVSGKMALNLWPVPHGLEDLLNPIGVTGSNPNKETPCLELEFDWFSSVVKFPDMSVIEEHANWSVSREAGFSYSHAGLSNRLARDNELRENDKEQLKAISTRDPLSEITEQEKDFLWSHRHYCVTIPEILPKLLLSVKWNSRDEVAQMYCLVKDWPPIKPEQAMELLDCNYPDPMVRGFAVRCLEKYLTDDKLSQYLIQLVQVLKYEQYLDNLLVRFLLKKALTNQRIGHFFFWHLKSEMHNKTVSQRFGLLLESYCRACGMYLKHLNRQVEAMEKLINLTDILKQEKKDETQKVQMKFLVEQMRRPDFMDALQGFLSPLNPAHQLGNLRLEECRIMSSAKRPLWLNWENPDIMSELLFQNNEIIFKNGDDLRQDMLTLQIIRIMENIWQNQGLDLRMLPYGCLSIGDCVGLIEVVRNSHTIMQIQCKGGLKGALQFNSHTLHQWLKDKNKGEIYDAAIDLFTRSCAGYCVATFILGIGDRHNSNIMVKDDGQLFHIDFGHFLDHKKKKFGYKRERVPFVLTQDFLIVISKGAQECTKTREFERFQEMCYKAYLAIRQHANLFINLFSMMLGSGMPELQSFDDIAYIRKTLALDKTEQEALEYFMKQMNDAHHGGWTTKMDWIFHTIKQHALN
SRSF protein kinase 1 (Homo sapiens), sequence (Q96SB4 whole entry, canonical isoform): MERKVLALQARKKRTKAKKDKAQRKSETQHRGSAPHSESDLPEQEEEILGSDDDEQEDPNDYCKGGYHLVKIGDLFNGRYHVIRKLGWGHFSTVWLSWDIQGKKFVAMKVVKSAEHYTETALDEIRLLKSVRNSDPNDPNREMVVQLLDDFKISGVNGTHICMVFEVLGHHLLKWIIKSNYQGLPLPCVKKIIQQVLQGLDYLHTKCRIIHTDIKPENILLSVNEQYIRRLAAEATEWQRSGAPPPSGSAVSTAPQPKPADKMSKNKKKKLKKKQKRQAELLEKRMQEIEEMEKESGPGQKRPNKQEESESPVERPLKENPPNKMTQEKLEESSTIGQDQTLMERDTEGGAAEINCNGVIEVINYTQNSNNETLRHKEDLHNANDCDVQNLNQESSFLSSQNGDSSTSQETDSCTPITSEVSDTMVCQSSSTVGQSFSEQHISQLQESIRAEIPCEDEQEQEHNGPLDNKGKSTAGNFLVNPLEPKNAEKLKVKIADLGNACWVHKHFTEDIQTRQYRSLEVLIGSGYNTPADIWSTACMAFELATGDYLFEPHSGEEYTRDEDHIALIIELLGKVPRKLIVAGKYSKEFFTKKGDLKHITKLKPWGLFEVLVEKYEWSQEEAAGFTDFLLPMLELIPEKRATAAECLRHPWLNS
Phosphatidylinositol 4-kinase beta (Homo sapiens), sequence (Q9UBF8 2-816 limits assumed): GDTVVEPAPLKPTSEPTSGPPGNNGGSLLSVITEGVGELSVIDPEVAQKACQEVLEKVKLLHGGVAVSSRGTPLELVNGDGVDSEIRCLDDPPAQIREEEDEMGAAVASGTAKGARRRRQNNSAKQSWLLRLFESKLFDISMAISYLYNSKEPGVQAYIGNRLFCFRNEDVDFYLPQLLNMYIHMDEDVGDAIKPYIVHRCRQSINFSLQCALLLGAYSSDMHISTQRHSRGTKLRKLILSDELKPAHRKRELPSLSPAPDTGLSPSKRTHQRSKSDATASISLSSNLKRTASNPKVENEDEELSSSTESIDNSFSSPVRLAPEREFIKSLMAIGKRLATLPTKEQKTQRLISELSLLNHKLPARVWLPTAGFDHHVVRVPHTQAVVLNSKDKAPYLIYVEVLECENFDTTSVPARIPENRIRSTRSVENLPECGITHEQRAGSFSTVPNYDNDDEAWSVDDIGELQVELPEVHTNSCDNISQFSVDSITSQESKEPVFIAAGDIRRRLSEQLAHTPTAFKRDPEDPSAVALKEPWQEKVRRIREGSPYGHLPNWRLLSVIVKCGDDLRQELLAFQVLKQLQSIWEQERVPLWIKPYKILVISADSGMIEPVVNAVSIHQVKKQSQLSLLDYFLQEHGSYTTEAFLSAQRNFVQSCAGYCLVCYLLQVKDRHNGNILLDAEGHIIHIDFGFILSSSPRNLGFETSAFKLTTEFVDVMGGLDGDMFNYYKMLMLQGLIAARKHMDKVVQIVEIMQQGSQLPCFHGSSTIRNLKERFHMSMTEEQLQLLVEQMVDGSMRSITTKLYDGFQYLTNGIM
Casein kinase II subunit alpha (Homo sapiens), sequence (P68400 whole entry, looked up): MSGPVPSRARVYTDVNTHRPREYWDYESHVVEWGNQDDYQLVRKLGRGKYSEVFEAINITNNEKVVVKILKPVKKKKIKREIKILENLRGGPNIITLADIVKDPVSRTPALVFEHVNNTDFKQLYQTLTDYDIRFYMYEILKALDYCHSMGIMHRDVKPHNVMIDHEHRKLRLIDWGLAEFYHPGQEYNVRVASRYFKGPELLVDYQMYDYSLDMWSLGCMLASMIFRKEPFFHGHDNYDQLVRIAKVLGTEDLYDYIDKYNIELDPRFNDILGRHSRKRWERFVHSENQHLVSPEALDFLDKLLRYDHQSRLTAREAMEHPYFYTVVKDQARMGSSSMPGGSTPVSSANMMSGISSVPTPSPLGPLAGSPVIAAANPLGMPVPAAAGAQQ

SMILES	inhibition [1]	inhibition [2]	inhibition [3]	inhibition [4]	inhibition [5]	inhibition [6]	inhibition [7]	inhibition [8]	inhibition [9]	inhibition [10]	inhibition [11]	inhibition [12]	inhibition [13]	inhibition [14]	inhibition [15]	inhibition [16]	inhibition [17]	inhibition [18]	inhibition [19]	inhibition [20]
O=C(Nc1n[nH]c2nc(-c3ccc(O)cc3)c(Br)cc12)C1CC1	16.6%	-0.67%	0.36%	6.93%	6%	3.58%	6.8%	-5.7%	3.27%	-0.06%	-0.49%	-0.76%	-0.74%	3.43%	5.84%	8.51%	12.4%	6.98%	9.61%	8.95%
CCc1cccc(CC)c1/C=C/c1cncc(C(=O)NC)c1	1.19%	-1.77%	-2.98%	1.54%	1.36%	4.84%	3.62%	-2.02%	-0.43%	0.93%	-1.72%	0.98%	1.95%	-0.28%	-1.26%	-2.82%	-5.51%	4.86%	2.91%	1.34%
O=C(NCC1CC1)c1ccc(-c2cccc(C(=O)NC3CC3)c2)cc1	1.8%	-1.5%	-3.41%	1.61%	1.53%	1.94%	2.38%	-4.62%	-1.95%	0.53%	-3.07%	0.02%	1.28%	0.31%	-2.23%	4.96%	0.42%	1.17%	0.13%	3.8%
CCS(=O)(=O)c1ccc(OC)c(Nc2ncc(-c3ccccc3Cl)o2)c1	-0.19%	-0.98%	0.67%	-0.1%	-1.53%	2.13%	1.67%	3.2%	-6.4%	-0.2%	-2.06%	0%	-1.74%	3.8%	23.3%	2.45%	3.42%	1.4%	-0.23%	3.21%
CN1CCN(CCCNc2nc3ccc(Oc4ccc(NC(=O)Nc5cc(C(F)(F)F)ccc5F)cc4)cc3[nH]2)CC1	1.58%	-1.48%	-3.44%	2.13%	0.9%	1.3%	7.49%	1.45%	-2.72%	-1.28%	-1.27%	-0.2%	-0.28%	-2.06%	-5.31%	3.44%	-6.02%	0.21%	-0.85%	-0.49%
O=C(Nc1n[nH]c2cc(-c3ccccc3)ccc12)C1CC1	3.52%	-1.71%	-1.41%	2.18%	4.34%	1.72%	4.03%	-5.9%	0.66%	-0.8%	0.1%	-1.1%	-0.92%	1.99%	6.38%	2.61%	7.25%	5.63%	3.54%	4.3%
COc1ccc2cc(-c3c(-c4ccncc4)nc(-c4ccc([S+](C)[O-])cc4C)n3C)ccc2c1 (stereo not given)	-0.09%	-0.31%	-0.89%	-2.02%	-0.83%	-2.38%	-1.78%	2.91%	-0.88%	-0.09%	5.11%	0.43%	0.76%	2.77%	3.85%	-4.94%	-5.55%	-0.05%	-2.53%	-2.45%
